Only some compounds are listed: those with a hit (about 1.3% of all), similar ones and a draw of the others.
SARS PLpro yeast: qHTS of Yeast-based Assay for SARS-CoV PLP; S. cerevisiae expressing SARS-CoV PLpro, growth rescue; Potency, µM (highest dose often 32.9 µM), inactives show at the highest dose activity, positive = growth rescue, hits mostly activators; 0.19% of 330,000 active; AID 485353, 2010; calls by dose curve; note: 0% is about no effect; nearly all actives have a fitted effect of over 55% in size
AMA1 RON2 block: qHTS for Inhibitors of AMA1-RON; Towards Development of Antimalarial Drug Lead: Primary Screen. Plasmodium falciparum AMA1 (3D7) - RON2 peptide interaction. AlphaScreen AMA1-biotinylated RON2 peptide binding. Potency, µM (doses to about 58.2 µM), for the others: at the top dose activity change, negative = inhibition, hits mostly inhibitors. 0.2% of 360,000 active. AID 720542, 2013;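 note: 0% = vehicle wells and -100% = peptide control; nearly all actives have a fitted effect of over 45% in size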
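AMA1 (3D7) with his tag at 25 nM final met compounds first, then biotinylated RON2 peptide at 25 nM; detection used donor plus acceptor beads, 10 µg/mL apiece, read by AlphaScreen after 30 min at room temperature.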
Vaccinia Venus: qHTS for Stage-Specific Inhibitors of Vaccinia Orthopoxvirus: Venus Reporter Primary qHTS. Vaccinia virus Venus reporter expression, fluorescence. 0.46% of 330,000 active. Potency, µM (doses to about 36.5 µM), inactives show at the highest dose activity change, negative = inhibition, hits mostly inhibitors; calls by dose curve; tested in A549 cells; note: % is set by controls: 0 for no effect and ±100 for the full control effect; nearly all actives have a fitted effect of over 30% in size
AmpC detergent: qHTS Inhibitors of AmpC Beta-Lactamase (assay with detergent). AmpC hydrolysis of nitrocefin, absorbance 480 nm, 0.01% Triton. Potency, µM (highest dose often 114 µM), for the others: at the top dose activity change, negative = inhibition, hits mostly inhibitors. 0.041% of 370,000 active;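 note: 0% = no-compound wells and -100% = no-enzyme wells; nearly all actives have a fitted effect of over 25% in size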
Target sequence (P00811 whole entry, looked up): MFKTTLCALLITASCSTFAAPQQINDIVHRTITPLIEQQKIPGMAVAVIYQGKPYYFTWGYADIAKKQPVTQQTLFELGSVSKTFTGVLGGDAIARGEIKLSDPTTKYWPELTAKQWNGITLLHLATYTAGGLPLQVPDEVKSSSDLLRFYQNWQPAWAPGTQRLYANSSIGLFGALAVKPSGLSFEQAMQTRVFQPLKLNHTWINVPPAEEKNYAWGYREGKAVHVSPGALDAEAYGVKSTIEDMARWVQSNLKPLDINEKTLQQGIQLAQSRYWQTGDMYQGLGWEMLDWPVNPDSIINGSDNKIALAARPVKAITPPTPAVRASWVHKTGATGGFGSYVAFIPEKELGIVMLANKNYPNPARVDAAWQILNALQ
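AmpC (5.3 nM in the dispensed reagent) in 20 mM phosphate pH 7.0 with 0.01% (detergent screen) or 0.0001% Triton X-100 was preincubated with compounds for 15 min at room temperature. Nitrocefin was then added from an 800 uM solution, and hydrolysis was followed at 480 nm.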
Vaccinia mCherry: qHTS for Stage-Specific Inhibitors of Vaccinia Orthopoxvirus: mCherry Reporter Primary qHTS. 0.63% of 310,000 active. Potency, µM (series often up to 36.5 µM), for the others: top-dose activity change, negative = inhibition, most hits filed as inhibitors. AID 720579, 2013. Vaccinia virus mCherry reporter infection, fluorescence; calls by dose curve; tested in A549 cells; note: % is set by controls: 0 for no effect and ±100 for the full control effect; nearly all actives have a fitted effect of over 35% in size
AmpC inh no detg: qHTS Inhibitors of AmpC Beta-Lactamase (assay without detergent) | P00811 | AmpC nitrocefin hydrolysis, absorbance 480 nm, 0.0001% Triton | Potency, µM (titrated, usually from 57.1 µM), without a hit: top-dose activity change, negative = inhibition, most hits filed as inhibitors | 0.52% of 330,000 active;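 note: plate controls were no compound for no effect and no enzyme for full effect; nearly all actives have a fitted effect of over 20% in size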
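AmpC (5.3 nM in the dispensed reagent) in 20 mM phosphate pH 7.0 with 0.01% (detergent screen) or 0.0001% Triton X-100 was preincubated with compounds for 15 min at room temperature. Nitrocefin was then added from an 800 uM solution, and hydrolysis was followed at 480 nm.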
* marks the source's active call; other numbers are inactive results; i = inactive; ? = inconclusive; nt = no result given; ! = not active in a repeat. Unless noted, calls come from the whole dose curve; as a rule, active = well fitted curve in the direction sought with a large enough effect; inconclusive = small, poorly fitted or top-dose-only effect, or another doubt; inactive = no such curve, though single readings can be large; an effect the other way counts as inactive or inconclusive. Potency is the fitted concentration of half-maximal effect.

SMILES | SARS PLpro yeast | AMA1 RON2 block | Vaccinia Venus | AmpC detergent | Vaccinia mCherry | AmpC inh no detg
CCC(C)c1ccccc1OCCn1c(CCNC(=O)C2CCCCC2)nc2ccccc21 (stereo not given) | nt | nt | -10.2% | nt | -20.7% | nt
Cc1ccc(S(=O)(=O)N2CCN(C(=O)CCc3nc4ccccc4c(=O)[nH]3)CC2)c(C)c1 | -1.7% | 9.7% | ? | ? | -9.0% | 37.2%
C#CCOc1ccccc1/C=N/NC(=O)c1ccccc1OCc1ccccc1 | -1.8% | 25.5% | nt | -9.1% | nt | 20µM*
CN(C)c1ccc(N=Nc2nccs2)cc1 | nt | 11.2µM* | -12.7% | nt | ? | nt
C/C(CCc1oc2c(Br)cc(Br)cc2c1-c1ccc(C)o1)=N\O | -60.5% | 3.77µM* | -2.1% | 0.2% | i | -46.1%
C(=N\NCc1ccccc1)/c1ccc2ncccc2c1 | -2.6% | 0.0% | nt | 3.6% | nt | -33.8%
O=C(CNC(=O)c1cccc(F)c1)N/N=C/c1cc(Br)ccc1OC(=O)/C=C/c1ccco1 | -24.7% | 49.3% | nt | -6.0% | nt | 15.8µM*
O=C(c1ccc(Cn2cc(Br)cn2)o1)n1cccn1 | ? | 13.2% | -2.8% | 2.0% | -11.1% | 0.501µM*
Cc1ccccc1Oc1cc(-n2ncc(Cl)c(Cl)c2=O)ncn1 | -85.9% | -1.9% | 10µM* | -21.7% | ? | -15.9%
COCC(=O)Nc1cc(C(=O)N2CCCC2c2nccs2)c2c(c1)nc(-c1ccncc1)n2C (stereo not given) | nt | nt | -4.5% | nt | -12.0% | nt
COc1ccc(CN2CCOc3ccc(CN4CCC(O)CC4)cc3C2)c(OC)c1OC | nt | nt | 0.0% | nt | i | nt
CCN(c1ccccc1)S(=O)(=O)c1cc(C(=O)Nc2ccccc2Cl)ccc1F | 21.4% | 28.0% | -20.2% | ? | -10.4% | -37.5%
NC[C@H]1O[C@@H](n2ccc(N)nc2=O)[C@H](O)[C@@H]1O | nt | 2.0% | -9.4% | nt | 34.8% | nt
O=C(NCC1(N2CCOCC2)CCCC1)c1cnn(-c2nccc(-c3ccco3)n2)c1C1CC1 | nt | nt | 0.4% | nt | -7.5% | nt
O=C1c2ccccc2NC(c2ccc(Cl)cc2Cl)N1Cc1ccccc1 (stereo not given) | -18.0% | 0.9% | ? | 3.9% | nt | -27.1%
Cc1ccc(NC(=O)CSc2nn(-c3ccccc3)c(=S)s2)cc1S(=O)(=O)N(C)C | 0.3% | -4.5% | ? | -18.5% | ? | 28.2µM*
CC1=CC(C)(C)n2c(O)c(N=NC(N)=S)c3c(C)ccc1c32 | -18.7% | 1.5% | ? | -9.0% | 1.26µM* | -35.1%
C1=C(c2ccc3c(c2)CN(Cc2cccn2-c2ncccn2)CCO3)Cc2ccccc21 | nt | nt | -4.5% | nt | -11.3% | nt
COc1cc2cccc(OC)c(=O)c2c(O)c1OC | -0.6% | -12.3% | -10.0% | ? | i | -10.5%
Nc1ncnc2c1ccn2[C@@H]1O[C@H](CO)[C@@H](O)[C@H]1O | nt | -1.7% | 1.78µM* | nt | 1.41µM* | nt
Cc1ccc(C(=O)O/N=C(\N)c2cccc([N+](=O)[O-])c2)cc1 | -11.5% | -9.3% | nt | -10.0% | nt | -22.8%
CCOc1ccc(C=NNc2ccc(S(=O)(=O)Nc3ccccc3C(=O)O)cc2[N+](=O)[O-])cc1 | 4.8% | ? | -2.7% | nt | 5.4% | 28.2µM*
O=C(Nc1nc(-c2ccccn2)cs1)c1ccc2c(c1)OCCO2 | -3.1% | 28.2% | ? | 6.3% | 11.2µM* | -21.3%
CN(C)c1ccc(CNc2ccc3c(c2)ncn3C)cc1 | 1.3% | 26.7µM* | nt | ? | nt | 4.7%
Cc1ccc(NC2=CC(=O)C(=O)c3ccccc32)cc1 | -54.3% | -19.3% | nt | -9.9% | nt | -12.3%
SMILES | SARS PLpro yeast | AMA1 RON2 block | Vaccinia Venus | AmpC detergent | Vaccinia mCherry | AmpC inh no detg
O=C(CC1SC(=O)N(c2ccccc2)C1=O)Nc1cccc2ccccc12 (stereo not given) | 1.6% | 70.0% | -8.5% | -4.2% | ? | 17.8µM*
COc1cc(OC)c(OC)cc1/C=N/Nc1nc2ccccc2[nH]1 | 0.2% | 52.2% | nt | 7.3% | nt | -14.6%
O=C1c2ccccc2-c2n[nH]c3cccc1c23 | nt | -0.3% | -16.1% | nt | 11.2µM*! | nt
CCSc1ccc2nnc(-c3ccc(F)cc3)n2n1 | -8.7% | 14.4% | -10.6% | 2.5% | -17.1% | 0.398µM*
O=C(NCCCN1CCN(c2cccc(Cl)c2)CC1)c1ccc2nc(Cc3ccccc3)oc2c1 | nt | nt | -27.9% | ? | -27.0% | nt
CCCN(CCC)C(=O)Cn1c(=O)n(CCCCC(=O)NC2CCCC2)c(=O)c2ccccc21 | 1.2% | -1.9% | 3.3% | -1.2% | nt | 0.316µM*
CC(C)CC(OC(=O)c1ccco1)C(=O)NC1CCCCC1 (stereo not given) | -4.7% | 3.1% | -15.9% | 31.6µM* | i | 13.3%
CCCn1nnc(NC(=S)NC(=O)CC)n1 | 9.9% | 23.9% | nt | 0.2% | nt | -13.9%
C/C(=N/NS(=O)(=O)c1ccc(C)cc1C)c1c[nH]c2ccccc12 | 2.8% | 2.6% | -24.0% | ? | 5.01µM* | -36.3%
O=C1NC(=S)SC1=Cc1ccccc1Cl | nt | 2.6% | -6.7% | nt | -9.8% | nt
C[C@H](N)C(=O)OCc1ccc([N+](=O)[O-])cc1 | -1.0% | -7.5% | nt | -20.3% | nt | -7.4%
CCN(CC)CCN(C(=O)c1ccc2c(c1)OCCO2)c1nc2cc3c(cc2s1)OCO3 | 4.0% | -5.0% | -6.5% | 6.0% | -13.1% | 25.5%
COc1ccccc1N1CCN(C(=O)c2ccc(C(C)(C)C)cc2)CC1 | 8.7% | -8.4% | 10µM* | -11.2% | 11.2µM* | 102.4%
COc1ccc(/C=N/NC(=O)c2ccccc2OCc2ccccc2)c(OC)c1 | -11.1% | -8.0% | -8.0% | -0.7% | -27.7% | -28.1%
Cc1ccc(S(=O)(=O)Oc2ccccc2/C=N/NC(N)=S)cc1 | 3.2% | 7.7% | 1.26µM* | -1.4% | ? | -11.5%
O=C(NCCc1ccncc1)c1cnn(-c2ncc3c(n2)-c2ccccc2CCC3)c1C1CC1 | nt | nt | -10.7% | nt | -3.7% | nt
CC(O)C(C(=O)OCc1ccc([N+](=O)[O-])cc1)N1C(=O)c2ccccc2C1=O (stereo not given) | 5.1% | 0.0% | -8.5% | 79.4µM* | -6.3% | -10.2%
CN(C)S(=O)(=O)c1ccc(C(=O)N2CCN=C2SCc2cccnc2)cc1 | 20µM* | 0.0% | -13.6% | -12.7% | -7.3% | 22.2%
O=C(CNC(=O)c1ccccc1Br)N/N=C/c1ccco1 | -0.3% | -2.6% | -3.0% | 3.7% | -12.8% | -15.3%

Screening results as filed in PubChem.
